# Assay outcomes from PubChem BioAssay.
# An excerpt weighted towards active compounds, which were near 7.2% of everything screened.
# AHR activator = activates the human aryl hydrocarbon receptor; P35869; AHR-responsive luciferase reporter cells, luminescence; activation, % at 5 µM; hit rate 2.5% among 320,000; in the data active means activation above about 47%;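 further: 0% = vehicle wells and 100% = reference agonist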
# Efflux pump mplx = inhibitors of Candida antifungal efflux pumps expressed in yeast; inhibition, % at 10 µM; S. cerevisiae Candida pump triplex, Nile Red efflux; hit rate 0.44% among 330,000;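 active means plate passing quality check with inhibition over a set limit, or well fluorescence over plate mean plus 4 SD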;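 further: Nile Red retained in pooled yeast measured as flow cytometry median fluorescence; 0% = buffer negative control and 100% = Enniatin B positive control; higher means more Nile Red kept so more efflux inhibition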
# Mot1-301 SUMO = SUMOylation pathway inhibition by Mot1-301 growth rescue; S. cerevisiae Mot1-301 growth rescue, ATP luminescence, 38.5C; percent above DMSO median, 100 means doubled; growth rescue, % at 18.8 µM; hit rate 1% among 320,000; AID 2716;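 active means every valid replicate shows activation above 250% relative to neutral control wells; inactive means the rest, any valid replicate at or below 250%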;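 further: OY570 slx delta 5 strain wells were the positive control but not used for scaling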
# Bfl-1 A1 inh = inhibitors of the anti-apoptotic protein A1, read as caspase activation; hit rate 0.066% among 330,000; MEF A1-2A-BIM cells, Caspase-Glo 3/7 luminescence, 3 h; percent of clofoctol response, vehicle zero; caspase activation, % (no concentration beside the values); AID 2462;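 active means over half of replicate activation scores above 10%, or exactly half above 10 with the replicate mean above 10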
# VLA-4 inh = inhibition in a human VLA-4 binding assay | P13612 | VLA-4 expressing cells, ligand binding flow cytometry | inhibition, % (about 7 µM as worked out from the volumes in the protocol) | hit rate 0.2% among 330,000 | AID 2557; in the data active means inhibition above about 50%
# ALR inh = human ALR oxidase inhibition via reduced H2O2 | AID 485317 | inhibition, % (test concentration not listed) | purified ALR, DTT oxidation, H2O2 HRP-luminol luminescence | hit rate 3.8% among 290,000;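 active means mean replicate inhibition above about 79%, with every replicate also reaching it, limit read from the data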
# Target sequence (P55789 whole entry, looked up): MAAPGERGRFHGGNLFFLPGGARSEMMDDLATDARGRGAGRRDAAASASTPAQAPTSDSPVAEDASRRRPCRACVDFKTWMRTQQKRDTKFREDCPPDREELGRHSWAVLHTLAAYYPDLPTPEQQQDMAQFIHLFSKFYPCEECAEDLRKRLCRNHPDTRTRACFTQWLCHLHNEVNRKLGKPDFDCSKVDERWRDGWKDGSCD
# Yeast Mot1 SUMO = SUMO pathway inhibitors in yeast Mot1-301 growth; growth activity, percent, % at 42 µM; shares compounds with Mot1-301 SUMO; 2,300 tested, under 10 active; S. cerevisiae Mot1-301 galactose growth, ATP luminescence, 24 h; -100 = growth of slx-deleted rescue strain;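 active means Signal drops as the depositor expects, and the fitted half-maximal dose is no more than ten times the top valid tested dose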;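 further: more negative values mean stronger growth rescue toward the control strain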
# * marks the source's active call; other numbers are inactive results; · = not tested or not shown; + = active, no number; [ ] = dose if it differs, or a comment.
SMILES,AHR activator,Efflux pump mplx,Mot1-301 SUMO,Bfl-1 A1 inh,VLA-4 inh,ALR inh,Yeast Mot1 SUMO
O=C(CN1CCN(C(=O)c2ccccc2)CC1)Nc1ncc(Br)cc1Br,7,0,+,0,-2,0,0
COc1ccccc1C1CC(=O)Nc2cc(C)c(C)cc21 (stereo not given),23,0,-14,0,6,0,·
CN(C)S(=O)(=O)c1ccc(Cl)c(NC(=O)CN2C(=O)NC(C)(C3CC3)C2=O)c1 (stereo not given),-1,0,651*,1,-3,-11,0
Cc1ccc(C2C(C(=O)c3cccs3)=C(O)C(=O)N2c2ccc(S(N)(=O)=O)cc2)cc1 (stereo not given),1,0,932*,1,6,·,0
CCOC(=O)C1CCN(C(=O)c2ccc3c(c2)NC(=O)/C(=C/c2ccccc2)S3)CC1,2,0,405*,0,23,-19,-1
COc1ccc(Nc2nc(-c3ccccc3)nc3ccccc23)cc1,7,0,-2,0,-5,2,·
O=C(CCSc1nnnn1-c1ccccc1)N1CCOCC1,2,0,688*,2,12,-3,1
COC(=O)CN(C(=S)Nc1ccc(F)cc1)C1CC(=O)N(c2ccccc2)C1=O (stereo not given),1,0,653*,1,7,7,0
COc1ccc(C)cc1NC(=S)N1CCN(c2ccccn2)CC1,2,0,513*,0,18,-5,1
CNS(=O)(=O)c1ccc2ccccc2c1,0,0,70,2,5,-9,·
Cc1cc(-c2nn(-c3ccccc3F)cc2CN2CCN(c3ccncc3)CC2)c(C)s1,8,0,183,1,4,3,·
CC(=O)Nc1cccc(C(=O)NC(C)c2ccc(-n3ccnc3)cc2)c1 (stereo not given),4,0,4,-1,12,2,·
CC(C)(C)C(=O)NC1CCN(CC(=O)Nc2ccc3c(c2)OCO3)CC1,0,0,490*,1,1,0,0
Cn1c(=O)cc(SCC(=O)NCCC2=CCCCC2)c2cc(Cl)ccc21,3,0,-14,2,-3,-18,·
CCOc1ccccc1CNCCOC,2,0,8,0,30,·,·
CCCCOc1ccc(CNn2c(C)nc3ccccc3c2=O)cc1,1,0,-2,0,0,·,·
O=C(CN1c2ccccc2Sc2ccccc21)N/N=C/c1ccc(Cl)cc1Cl,1,0,453*,0,15,-5,1[21 µM]
CCc1ccc(N2CC(C(=O)OCC(=O)NNC(=O)c3ccccc3)CC2=O)cc1 (stereo not given),0,0,-18,1,-1,-15,·
O=c1[nH]nc(Cc2ccc(-c3ccccc3Cl)o2)c2ccccc12,7,0,360*,-1,5,-11,0
O=C1c2ccccc2NC(c2ccco2)N1O (stereo not given),12,0,·,1,10,8,·
Cc1ccc(S(=O)(=O)/N=C(/Nc2ccc([N+](=O)[O-])cc2[N+](=O)[O-])c2ccccc2)cc1,-3,0,415*,-2,1,-21,-1
O=C(CCc1nc2sc3c(c2c(=O)[nH]1)CCCC3)N1CCN(c2ccccc2)CC1,4,0,772*,1,10,-11,0
COc1cc(/C=N/NS(=O)(=O)c2ccc(C(C)(C)C)cc2)cc([N+](=O)[O-])c1O,1,0,12,1,5,65,·
Cn1cc(Cl)c(C(=O)Nc2nccs2)n1,3,0,117,0,-9,-17,·
COc1cc(/C=C/C(=O)OCC(=O)Nc2sc3c(c2C#N)CCC(C)C3)ccc1OCC#N (stereo not given),2,0,17,0,-5,-1,·
SMILES,AHR activator,Efflux pump mplx,Mot1-301 SUMO,Bfl-1 A1 inh,VLA-4 inh,ALR inh,Yeast Mot1 SUMO
Cc1[nH]c2ccccc2c1/C=N/NC(=O)c1cccc(Br)c1,68*,0,497*,0,-17,4,0
COc1cc(C(=O)N/N=C/c2ccccn2)cc(OC)c1OC,15,0,935*,0,13,-5,0
CC(=O)NC1=NN(C(C)=O)C(c2ccco2)S1 (stereo not given),-1,0,-1,1,5,-32,·
CCn1c(SCc2nc3ccccc3s2)nnc1-c1ccccc1,12,0,371*,0,20,94*,-1
CC1CCCC(C)N1C(=O)COC(=O)c1ccc(S(=O)(=O)N(C)c2ccccc2)cc1 (stereo not given),0,0,0,0,-4,0,·
O=C(c1cc(N2C(=O)C3C4CCC(C4)C3C2=O)ccc1Cl)N1CCN(c2ccccc2)CC1 (stereo not given),2,-2,+,0,4,6,1
O=C(COc1ncnc2ccccc12)Nc1cc(S(=O)(=O)N2CCOCC2)ccc1Cl,0,0,25,0,5,-4,·
Cc1ccc(Oc2cc(C)nc(-c3ccccc3O)n2)cc1,4,0,16,0,-9,2,·
Cc1ccc(C(c2nnnn2C2CCCC2)N2c3ccccc3CC2C)cc1 (stereo not given),7,0,23,1,-10,-1,·
O=[N+]([O-])c1ccccc1S(=O)(=O)n1nnc2ccccc21,3,0,-13,0,30,·,·
